# TRHR agonist – activates the human TRH receptor. P34981. TRHR cells, calcium flux fluo-8, FDSS agonist mode. activation, % at 2 µM. 0.18% of 360,000 active. AID 493084; further: 0% is about no effect
# Target sequence (P34981 whole entry, looked up): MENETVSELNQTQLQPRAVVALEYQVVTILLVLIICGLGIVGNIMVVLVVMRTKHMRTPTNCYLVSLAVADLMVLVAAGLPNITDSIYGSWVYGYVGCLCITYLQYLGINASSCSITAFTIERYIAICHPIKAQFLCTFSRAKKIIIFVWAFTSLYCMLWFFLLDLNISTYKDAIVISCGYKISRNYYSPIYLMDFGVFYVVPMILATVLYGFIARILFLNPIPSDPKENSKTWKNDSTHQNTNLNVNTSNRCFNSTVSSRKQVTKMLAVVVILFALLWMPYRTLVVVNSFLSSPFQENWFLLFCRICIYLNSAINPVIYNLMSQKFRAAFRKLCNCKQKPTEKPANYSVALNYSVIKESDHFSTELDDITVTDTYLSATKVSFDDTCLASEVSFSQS
#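 TRHR-expressing cells loaded with fluo-8 calcium dye; 23 nL library compound pin-transferred, kinetic FDSS fluorescence (Ex 480/Em 530) recorded about 180 s for agonist-induced calcium release, before a 10 nM TRH EC20 addition for potentiator mode.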
# D1 potentiator – enhances dopamine response at the human D1 receptor; AID 504651; P21728; HEK293 TREx D1 cells, calcium flux, dopamine EC20 potentiation; potentiation, % at 10 µM; 0.036% of 360,000 active; in the data active means potentiation above about 30%; further: 0% is about no effect
# TRHR enhancer – allosteric enhancers of human TRH receptor; P34981; TRHR cells, fluo-8 calcium fluorescence, EC20 TRH enhancement; enhancement, % at 2 µM; 0.66% of 360,000 active; in the data active means enhancement above about 30%; further: 0% is about no effect
#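 TRHR-expressing cells loaded with fluo-8 calcium dye were read kinetically (ex 480/em 530) during compound addition, then stimulated with an EC20 of TRH (10 nM final). Enhancement of the Gq-mediated intracellular calcium response was scored.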
# D1 ag – human D1 receptor agonism; AID 504660; 1% of 360,000 active; P21728; activation, % at 2 µM; HEK293 T-REx D1 cells, calcium flux, agonist mode; further: 0% is about no effect
#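 Agonism was scored from calcium flux recorded over 180 s (1 read/s) after pintool compound addition, following a 10-cycle baseline. Cells were inducible force-coupled HEK293 TREx D1, plated overnight at 30 C and loaded with no-wash calcium dye.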
# D1 antag – antagonists of human D1 dopamine receptor; P21728; HEK293 TREx D1 cells, calcium flux, dopamine EC80; stronger effect = lower value; activity change, negative = inhibition, % at 10 µM; 3.2% of 360,000 active; AID 504652; in the data active means activity change below about -30%; further: on the % scale 0 is the no-effect control and ±100 the full control effect
#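 Inducible Hek293 Trex D1 cells (tetracycline, overnight, 30 C). Calcium dye 30–90 min RT. Antagonist mode: EC80 dopamine added after 180 s compound read.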
# * hit, by the source's call; nt = no result shown. Hits are enriched below; roughly 4.7% of the tested compounds scored in any of these assays. Unless noted, no stated cut-off is given here; in the data, active means activation above about 30%; inactive means the rest.
SMILES,TRHR agonist,D1 potentiator,TRHR enhancer,D1 ag,D1 antag
COCCNC(=O)CCc1c(C)nc2c(c(C)nn2-c2ccc(C)cc2)c1C,0,-1,1,3,-4
Cc1cc([N+](=O)[O-])nn1Cc1ccc(C(=O)N/N=C/c2ccc(F)cc2)cc1,0,-4,-4,0,-4
CCCC(=O)N1CC(=O)Nc2ccc(C)cc2C1c1ccc(F)cc1 (centres undefined),-1,-7,4,-1,-88*
Cc1ccc(-c2ccc(S(=O)(=O)NCC3CCCO3)cc2)cc1 (centres undefined),-1,-6,-2,8,-32*
O=C(c1ccccc1)c1ccc(OCCn2cnc3ccccc3c2=O)cc1,0,-6,-7,2,-29
CCc1cccc(C)c1NC(=O)C1CC(=O)N(C2CCCC2)C1 (centres undefined),0,0,4,2,-46*
CC(=O)c1ccc(NC(=O)c2ccc(C)c(Br)c2)cc1,-2,-8,8,13,-3
C/C(=N/NC(=O)c1ccc(C)s1)c1cccnc1,-1,-4,7,3,-7
O=C(N/N=C/c1ccc(N2CCOCC2)cc1)c1ccc(O)cc1,1,-5,7,2,-55*
COc1ccc(Nc2c(C)cccc2C)cc1,0,-17,-3,3,-38*
CC(=O)Nc1cccc(C(=O)/C=C/c2ccc(N(C)C)cc2)c1,153*,15,1,401*,6
Cc1ccc(S(=O)(=O)NNC(=O)c2sccc2-n2cccc2)cc1,0,-3,-1,12,-43*
Cc1cc(Cl)ccc1NC(=O)CCC(=O)N/N=C/c1cc([N+](=O)[O-])ccc1O,-2,13,-2,1,-9
COc1cn(CC(=O)Nc2ccc(C)cc2)c(CN2CCCCC2)cc1=O,0,-2,2,3,-46*
COc1ccc(S(=O)(=O)N(CC(=O)Nc2ccc(F)c(Cl)c2)c2ccc(C)cc2)cc1OC,0,-3,5,5,-14
O=C(NC1CCCc2ccccc21)c1ccc(=O)[nH]c1 (centres undefined),1,-2,-2,1,-39*
Cc1cccc(OCCNc2ccc(C(F)(F)F)cc2[N+](=O)[O-])c1,1,-5,-2,9,6
CCOC(=O)Nc1ccc2nc(Sc3ccc(Cl)cc3)sc2c1,0,-6,-7,7,-34*
COc1ccc(/C=c2\s/c(=C/C(=O)c3ccc(C)cc3)[nH]c2=O)c(OC)c1,54*,-6,1,136*,-3
CC1(C)C=C(c2ccc(C=O)s2)CC(C)(C)N1,0,-2,5,2,-3
Nc1ccc(S(=O)(=O)NC(Cc2ccccc2)C(=O)O)cc1 (centres undefined),0,0,-4,3,-24
O=C1C(Cl)=C(Nc2ccc(F)cc2)C(=O)N1CCc1ccccc1,1,-3,4,2,-35*
CCOC(=O)CC(=O)CSc1nccc(-c2cccnc2)n1,0,-4,-3,3,13
CCNc1nc(NCC)nc(Nn2cnnc2)n1,0,-8,6,2,-38*
CC(=O)c1sc2nc(-c3cccs3)cc(C(F)(F)F)c2c1N,41*,0,10,180*,5
SMILES,TRHR agonist,D1 potentiator,TRHR enhancer,D1 ag,D1 antag
Cc1nc2scc(C)n2c(=O)c1S(=O)(=O)Nc1ccc(N2CCOCC2)cc1,1,-1,9,2,-19
Cc1cc(F)ccc1NC(=O)CS(=O)(=O)c1cccc2nsnc12,0,7,-3,2,1
CC1CCN(c2ccc3c(c2)S(=O)(=O)c2cccc(C(=O)NC4CCCCC4)c2C3=O)CC1,39*,-1,-2,35*,-31*
Cc1cc(Cl)ccc1OCC(=O)Nc1ccc2oc(=O)ccc2c1,-1,-11,-3,8,-29
CC(C)c1ccc(NC(=O)COc2ccccn2)cc1,1,-9,6,2,-91*
O=C(NCCc1csc(-c2ccc(F)cc2)n1)c1cccc(F)c1,0,-4,0,7,-55*
CC1(C)Cc2c(cnn2-c2ccc(F)cc2)C(NC(=O)CCN2CCCCO2)C1 (centres undefined),0,1,37*,4,4
Cc1c(NS(=O)(=O)c2ccc(C(=O)NCc3ccc(F)cc3)cc2)c(=O)n(-c2ccccc2)n1C,0,-9,2,0,-36*
COc1ccccc1OCCn1c(NC(=O)c2ccccc2Cl)nc2ccccc21,0,-1,7,-1,-4
Cc1ccc(NC(=S)N2CCC(NC(=O)c3ccccc3)CC2)cc1,0,-1,6,3,-1
COc1ccc(CN2C(=NC(=O)C3CC3)SC3CS(=O)(=O)CC32)cc1OC (centres undefined),1,-6,3,2,-31*
COC(=O)Cn1ccc2cc(S(=O)(=O)N3CCCCCC3)ccc21,0,-9,-4,2,8
CC1CCCCN1Cc1c(O)ccc2c(=O)c(-c3ccc(Cl)cc3)c(C(F)(F)F)oc12 (centres undefined),0,-2,3,0,4
CCOC(=O)C1CCCN(C(=O)c2cc(-c3ccc(F)cc3)nc3ccccc23)C1 (centres undefined),-1,-6,-7,2,1
COc1ccc(Cl)cc1NC(=O)c1ccc2c(c1)CCCN2S(C)(=O)=O,1,3,1,0,0
CCOc1ccccc1NC(=O)CSc1nnc(CNC(=O)COc2ccc(Cl)cc2)o1,0,-9,-10,6,-38*
CCCNC(=O)c1ccc(-n2c(-c3ccccc3)cc3c2CCCCC3)cc1,1,-3,-7,11,-19
CCCSCCCNC(=O)c1cc2n(n1)CCCN(Cc1ccc(C)cc1)C2=O,-1,0,4,56*,-8
COc1ccc(S(=O)(=O)N2CCC(N3CCN(Cc4ccc(F)cc4)C(=O)C3=O)CC2)cc1,-1,1,3,2,-36*
O=C(OCc1nnc(-c2ccc(Cl)cc2)o1)C12CC3CC(CC(O)(C3)C1)C2,0,-8,-4,8,-75*
CC1(C)CN=c2s/c(=C\c3ccc(Cl)cc3)c(=O)n2C1,2,-7,5,33*,8
Cc1ccc(-c2noc(CCC(=O)NCCN3CCN(Cc4ccccc4)CC3)n2)cc1,0,-7,-10,13,-20
C#CCOCCOCCOCCNc1nc(N2CCN(C(=O)CCCCCCCCCCNC(=O)[C@H](CCCCN)n3cc(C)nn3)CC2)nc(N2CCN(C(=O)CCCCCCCCCCNC(=O)[C@@H]([C@H](C)CC)n3cc(CCCCCN)nn3)CC2)n1,4,40*,6,30,184
COc1ccc(C(C)NC(=O)C2CCCC2)cc1OC (centres undefined),0,5,7,8,-48*
N#Cc1ccc(COc2cccnc2[N+](=O)[O-])cc1,0,-7,-8,2,-7
COc1ccc(S(=O)(=O)N2CCCCCC2)cc1NC(=O)CN1C(=O)NC(C)(c2ccccc2)C1=O (centres undefined),0,-5,24,1,-31*
O=C(N/N=C/c1ccco1)c1cc(-c2ccc3ccccc3c2)n[nH]1,0,43*,-1,0,0
O=C(Cn1[nH]c(=O)c2ccccc2c1=O)N1CC=C(c2ccccc2)CC1,1,-8,-7,3,-30*
